GDH-TPI inh: GDH-TPI coupled enzyme inhibition counter-screen; hit rate 1.2% among 360,000; AID 588335; inhibition, % at 4.8 µM; GDH-TPI coupled enzyme counterscreen, NADH absorbance; in the data active = inhibition above about 30%;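 also: 0% = DMSO wells and 100% = wells lacking the enzyme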
Anthrax LF inh2: anthrax lethal factor protease inhibition | multiplex microsphere protease cleavage assay, LF | inhibition, % at 10 µM | hit rate 0.12% among 360,000; also: plate controls were buffer without enzyme for full effect and enzyme alone for no effect
BoNT F protease: BoNT F light chain protease inhibition. Multiplex microsphere protease cleavage assay, flow cytometry. inhibition, % at 10 µM. hit rate 0.22% among 360,000. AID 588497; in the data active = inhibition above about 35%, passing the limit was not always enough; inconclusive = no clear call, values can overlap the other calls; also: plate controls were buffer without enzyme for full effect and enzyme alone for no effect
Autofluor counter: compound fluorescence in toxin protease inhibitor counterscreen; compound autofluorescence counterscreen, microsphere flow cytometry; active compounds read high; fluorescence intensity (concentration not given with the values); hit rate 3.1% among 360,000; AID 624483; in the data active = fluorescence intensity above about 16000; inconclusive = no clear call, values can overlap the other calls
BoNT-A LC inh2: blocks Botulinum neurotoxin A light chain protease; inhibition, % at 10 µM; multiplex microsphere protease substrate cleavage, flow cytometry; AID 588499; hit rate 0.17% among 360,000; also: plate controls were buffer without enzyme for full effect and enzyme alone for no effect
FBA Mtb inh: inhibits M. tuberculosis FBA enzyme | AID 588726 | P9WQA3 | hit rate 2.3% among 360,000 | purified M. tuberculosis FBA, fluorescence read-out | inhibition, % at 1 µM; in the data active = inhibition above about 27%;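 also: 0% = vehicle and 100% = reference inhibitor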
Numbers without * were called inactive; ? = inconclusive; . = not tested or not shown; + = active, no number. Compounds with a hit are over-represented: about 6.6% of the library has one in this group of screens. Rule as the data show it, unless noted: active = inhibition above about 30%; inconclusive = no clear call, values can overlap the other calls; inactive = below that.

SMILES | GDH-TPI inh | Anthrax LF inh2 | BoNT F protease | Autofluor counter | BoNT-A LC inh2 | FBA Mtb inh
C=CCN(c1ccccc1OC)S(=O)(=O)c1cccc(C(=O)NCC(c2ccc(OC)cc2)N2CCCC2)c1 (stereo not drawn) | -1 | -9 | -1 | 23106* | -4 | 0
O=C(COC(=O)c1ccccc1SCC(=O)NC1CCS(=O)(=O)C1)NC1CCS(=O)(=O)C1 (stereo not drawn) | 2 | 2 | -4 | 2484 | 0 | 3
O=C(Nc1ccccc1)c1ccccc1NC(=O)c1ccccc1[N+](=O)[O-] | 3 | -13 | ? | 4106 | -7 | 3
COc1ccccc1C(C)NC(=O)CCNC(=O)c1ccc(Cl)cc1 (stereo not drawn) | 1 | -5 | -1 | 3508 | 0 | -1
Cc1ccc2nc(NC(=O)Cc3cccs3)sc2c1 | -11 | 0 | -6 | 21273* | -4 | -2
CCN1/C(=C/C=C/C=C/C=C/c2sc3ccccc3[n+]2CC)Sc2ccccc21 | 3 | -75 | -250 | 1654 | 8 | -1
Cc1sc(NC(=O)CSc2ncn(-c3ccccc3)n2)nc1-c1ccccc1 | -6 | -1 | 0 | 16319* | 1 | -1
CCNC(=O)COc1cccc2ccccc12 | -13 | -1 | 0 | 21317* | -1 | -3
CC1(C)CC(=O)C2=C(C1)N(Cc1cccnc1)C(=O)C2(NC(=O)c1cccnc1)C(F)(F)F (stereo not drawn) | 6 | 2 | 0 | 9303 | 0 | -9
Cc1cc2c(c(=O)n1Cc1ccc3c(c1)OCO3)C(c1cccnc1)C(C#N)=C(N)O2 (stereo not drawn) | -5 | -3 | -3 | 20731* | -1 | 0
CCc1nnc(NC(=O)CSc2nc3ccccc3s2)s1 | 7 | -2 | -8 | 3429 | 1 | 0
COc1ccc(CN(C(=O)c2ccco2)c2ccccc2)cc1 | 3 | -7 | -11 | 2840 | -1 | 3
COC(=O)CSc1nnc(-c2ccncc2)o1 | 7 | 3 | 19 | 16743* | ? | 6
C=CCNC(=O)/C(C#N)=C/c1c(N2CC(C)OC(C)C2)nc2ccccn2c1=O (stereo not drawn) | 4 | 0 | 0 | 2039 | 1 | 126*
CCn1cc(C(=O)Nc2ccccc2C(=O)OC)cn1 | 19 | 2 | ? | 3528 | 3 | 5
CC(C)CCSc1nnc(N)s1 | 1 | -2 | ? | 3785 | -4 | -1
NC(=O)CCCc1nc(-c2ccccc2Cl)no1 | 12 | -2 | 2 | 11046 | 0 | 1
Cc1cc(C)c(S(=O)(=O)Nc2cccnc2)c(C)c1 | -4 | 0 | 2 | 22484* | 2 | 1
O=C(O)c1cccc(-c2ccccc2)c1O | -4 | 1 | 4 | 3487 | 0 | 116*
O=C(COc1ccc(-c2ccccc2)cc1)N1CCN(S(=O)(=O)Cc2ccccc2)CC1 | 8 | -4 | 1 | 16462* | 0 | 1
S=c1[nH]nc(-c2cc3c(s2)-c2ccccc2CC3)o1 | 22 | 0 | -8 | 2808 | 1 | +
O=C(Nc1sc2c(c1C(=O)O)CCCC2)c1cccs1 | 28 | -2 | -3 | 24122* | -1 | 0
O=C(CN1C(=O)COc2ccccc21)NCCCN1CCOCC1 | 5 | 0 | -6 | 4469 | 2 | 1
CC1S/C(=N/N=C/c2ccco2)N(Cc2ccccc2)C1=O (stereo not drawn) | 20 | -10 | -3 | 4129 | -2 | 0
CCn1c(NC(=O)c2cccs2)c(-c2cccs2)c(=O)c2ccccc21 | 25 | 1 | 4 | 20705* | ? | 4
SMILES | GDH-TPI inh | Anthrax LF inh2 | BoNT F protease | Autofluor counter | BoNT-A LC inh2 | FBA Mtb inh
COc1ccc(-c2cc(C(=O)Nc3c(C)nn(Cc4ccccc4Cl)c3C)no2)cc1OC | -14 | 0 | -6 | 22371* | ? | 0
COc1ccc(S(=O)(=O)NCc2cccnc2)cc1OC | -2 | -1 | -6 | 3965 | 2 | -1
C/C(=N/NC(N)=S)c1cc2ccc(O)cc2oc1=O | -4 | -11 | -15 | 4529 | -1 | 129*
O=C(NC1CCCC1)C1(c2ccccc2)CCN(S(=O)(=O)c2ccccc2)CC1 | 1 | -1 | -4 | 24081* | ? | -1
CCOC(=O)Cn1c(-c2cccnc2Cl)nc2cc(C)c(C)cc21 | -5 | 1 | 1 | 22326* | 0 | 0
CCC(c1nc2ccccc2c(=O)n1CCCn1ccnc1)N1C(=O)c2ccccc2C1=O (stereo not drawn) | 11 | -2 | 8 | 8911 | 1 | -5
CC(C)C[C@@H](COCc1cccc(Cl)c1)N1CCN(C(=O)c2ccc(C(F)(F)F)cc2)CCC1=O | . | -3 | -8 | 6134 | 0 | .
CC1=Nc2ccccc2/C1=C\c1nc(-c2ccccc2)oc1O | 1 | -26 | -120 | 2897 | 21 | -22
O=[N+]([O-])c1cccc(COc2ncnc3cc([N+](=O)[O-])ccc23)c1 | 35* | 5 | -8 | 5365 | 0 | 3
Cc1ccc2[nH]c3c(=O)n(N)c(=O)[nH]c3c2c1 | 10 | 4 | -2 | 6159 | 0 | 119*
c1ccc(CSc2ncn(-c3ccccc3)n2)cc1 | 4 | -7 | -8 | 2521 | 0 | 0
CC(=O)c1ccc(N/N=C(/C(N)=O)C2=NC(C)(C)Cc3ccccc32)cc1 | 35* | -1 | -1 | 9116 | -1 | -3
CC(C)c1cc(NCC2CCCO2)n2c(nc3ccccc32)c1C#N (stereo not drawn) | 8 | -6 | -15 | 4052 | 0 | +
CS(=O)(=O)N(Cc1ccccc1)c1ccc(C(=O)NCc2cccnc2)cc1 | -1 | -1 | 0 | 4213 | 0 | -2
CCC(=NCc1cccnc1)c1c(O)n(-c2ccccc2C)c(=O)[nH]c1=O | -7 | 10 | ? | 3658 | 3 | 1
C[C@@H]1CN([C@H](C)CO)C(=O)CCCn2nncc2CO[C@H]1CN(C)Cc1cccc2c1OCCCO2 | 16 | 1 | -7 | 3799 | 0 | 1
O=C(C1CC(c2ccc(F)cc2)=NO1)N1CCN(c2ccccc2)CC1 (stereo not drawn) | -2 | -2 | -8 | 4612 | -1 | 1
Cc1ccc(Cl)c(OC(=O)Cn2cnc3c2c(=O)n(C)c(=O)n3C)c1 | -8 | 1 | 2 | 4370 | 0 | 3
COc1ccc(C2(CCN=Cc3ccc(N(C)C)cc3)CCOC(C)(C)C2)cc1 (stereo not drawn) | 29 | -2 | 5 | 4785 | -2 | 0
C/C(=C\C(=O)c1ccc(Cl)cc1)Nc1ccc(N2CCOCC2)cc1 | 1 | -7 | -35 | 16147* | -10 | 2
COc1cc(C2=NOC(C(=O)N3CCOCC3)C2)cc(OC)c1OC (stereo not drawn) | -1 | -2 | -6 | 24903* | ? | -1

Screening results deposited in PubChem BioAssay by several laboratories.
